Source: the supplement of paper PMC9135407
Where “and” joins values, the source holds several entries; their conditions need not be identical. Equal entries are not always repeated. Structures can show the parent of a compound that is named as a salt. The campaign covered roughly 5,800 compounds. About 620 (11%) showed activity. The entries come from a sample that favours actives as a whole. Unmarked numbers belong to inactive results.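 How the source made its calls: active = score above a cut-off or among the top three wells of a plate; in these data no inactive exceeds 0.85.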

Test system: primary human hepatic stellate cells (donor 1)
Experiment: scaled lipid accumulation score (0 = DMSO-like, 1 = nortriptyline-like); higher = stronger HSC inactivation (lipid re-accumulation), active = hit call of the paper
Conditions: 48 h
Protocol: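 Primary lipid accumulation screen in primary human hepatic stellate cell myofibroblasts (donor 1, passage 8) in 384-well plates. 100 nL of library compound was pin-transferred into 30 µL medium in duplicate, and cells were treated for 48 h. The 'Scaled' score combines distance from plate baseline, toxicity and reproducibility penalties, and is normalised to nortriptyline (positive) and DMSO (negative) controls on each plate. A hit is defined as scaled >0.85 or among the top 3 wells per plate.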

[1] = library stock concentration: 1 mM
[2] = library stock concentration: 10 mM
[3] = library stock concentration: 80 uM
[4] = library stock concentration: 400 uM
[5] = library stock concentration: 2 mM
[6] = library stock concentration: 3.33 mM
[7] = library stock concentration: 6.4 mM

## CC(C)CCCCCCC/C=C/C(=O)O [trans-.DELTA.2-11-methyl-Dodecenoic Acid]
[1]
  scaled lipid accumulation score: ≤ 0

## CC(C)=CCC/C(C)=C/CC/C(C)=C/CSCC(=O)O [S-Farnesyl Thioacetic Acid]
[1]
  scaled lipid accumulation score: 0.018

## CC(C)=CCC/C(C)=C/CC/C(C)=C/CSCC(=O)O [Farnesylthioacetic acid]
[1]
  scaled lipid accumulation score: ≤ -0.021

## CCCCCCCCCC(=O)NC(CN1CCOCC1)C(O)c1ccccc1 (configuration not stated) [PDMP (hydrochloride)]
[1]
  scaled lipid accumulation score: ≤ 0

## C1CCN2C[C@@H]3C[C@@H](CN4CCCC[C@@H]34)[C@H]2C1 [Sparteine (-)]
  scaled lipid accumulation score: ≤ 0

## C1CCN2C[C@@H]3C[C@@H](CN4CCCC[C@@H]34)[C@H]2C1 [Sparteine sulfate]
Library stock concentration: 6 mM
  scaled lipid accumulation score: ≤ -0.001
[2]
  scaled lipid accumulation score: 0.072

## CCCCC[C@H](O)/C=C/[C@H]1[C@H](O)CC(=O)[C@@H]1C/C=C\CCCC(=O)O [Prostaglandin  E2]
[1]
  scaled lipid accumulation score: ≤ -0.021

## CCCCC[C@H](O)/C=C/[C@H]1[C@H](O)CC(=O)[C@@H]1C/C=C\CCCC(=O)O [Dinoprostone]
Library stock concentration: 5.7 mM
  scaled lipid accumulation score: ≤ -0.006

## CCCCC[C@H](O)/C=C/[C@H]1[C@H](O)CC(=O)[C@@H]1C/C=C\CCCC(=O)O [Prostaglandin E2]
[1]
  scaled lipid accumulation score: ≤ 0
[2]
  scaled lipid accumulation score: ≤ -0.001

## Cc1ccc2c(c1)C(=O)C1(O)CCN(c3ccccc3)C1=N2 (single isomer, unassigned; (-)) [(-)-Blebbistatin]
[3]
  scaled lipid accumulation score: ≤ -0.001
[4]
  scaled lipid accumulation score: ≤ -0.001
[1]
  scaled lipid accumulation score: ≤ 0
[5]
  scaled lipid accumulation score: ≤ -0.001
[6]
  scaled lipid accumulation score: ≤ -0.009
[2]
  scaled lipid accumulation score: 0.264

## CCCCC/C=C\C/C=C\CC/C=C\CCCC(=O)OC [Pinolenic Acid methyl ester]
[1]
  scaled lipid accumulation score: ≤ 0

## CC(C)(C)c1cnc(CSc2cnc(NC(=O)C3CCNCC3)s2)o1
[3]
  scaled lipid accumulation score: 0.373
[4]
  scaled lipid accumulation score: 0.262 and 0.17
[5]
  scaled lipid accumulation score: 0.414 and 0.498
[6]
  scaled lipid accumulation score: 0.468
[2]
  scaled lipid accumulation score: 0.32 and 0.42 and 0.56

## CN([C@@H](Cc1ccc(OS(=O)(=O)c2cccc3cnccc23)cc1)C(=O)N1CCN(c2ccccc2)CC1)S(=O)(=O)c1cccc2cnccc12
[3]
  scaled lipid accumulation score: ≤ 0
[4]
  scaled lipid accumulation score: ≤ 0
[5]
  scaled lipid accumulation score: ≤ 0
[2]
  scaled lipid accumulation score: 0.021

## COC(=O)C1=CO[C@@H](C)[C@H]2CN3CCc4c([nH]c5ccccc45)[C@@H]3C[C@H]12 [Ajmalicine hydrochloride]
  scaled lipid accumulation score: 0.17

## CCCCc1nn(-c2ccccc2C(F)(F)F)c(=O)n1Cc1ccc(-c2ccccc2S(=O)(=O)NC(=O)c2sccc2C)cc1
[2]
  scaled lipid accumulation score: ≤ -0.001

## c1ccc2c(-c3cnn4cc(-c5ccc(N6CCNCC6)cc5)cnc34)ccnc2c1
[3]
  scaled lipid accumulation score: 0.107
[4]
  scaled lipid accumulation score: ≤ -0.009
[5]
  scaled lipid accumulation score: 0.656
[2]
  scaled lipid accumulation score: 0.103

## CCCCCC(=O)CC[C@@H]1[C@@H](C/C=C\CCCC(=O)O)[C@@H](O)C[C@H]1O [13,14-dihydro-15-keto Prostaglandin F2.alpha.]
[1]
  scaled lipid accumulation score: ≤ 0

## NC(=O)c1cccc(-c2cc(Nc3ccc(OC(F)(F)F)cc3)ncn2)c1
[3]
  scaled lipid accumulation score: ≤ 0
[4]
  scaled lipid accumulation score: ≤ 0
[5]
  scaled lipid accumulation score: 0.03
[6]
  scaled lipid accumulation score: ≤ 0
[2]
  scaled lipid accumulation score: ≤ 0 and 0.198

## CCCCCCCCCCCCC(O)C(=O)O (configuration not stated) [2-Hydroxymyristic acid]
[1]
  scaled lipid accumulation score: 0.03

## CCCCCCCCCCCCC(O)C(=O)O (configuration not stated) [2-Hydroxymyristic Acid]
[1]
  scaled lipid accumulation score: ≤ 0

## COC1=C(OC)C(=O)c2ccccc2C1=O [2,3-Dimethoxy-1,4-naphthoquinone]
[2]
  scaled lipid accumulation score: 0.634

## CC1=CC(=O)c2ccccc2C1=O [Menadione] [listing 1 of 2 here]
[6]
  scaled lipid accumulation score: ≤ 0
[2]
  scaled lipid accumulation score: 0.707 and ≤ 0
Library stock concentration: 11.6 mM
  scaled lipid accumulation score: 0.594

## CC1=CC(=O)c2ccccc2C1=O [Menadione] [listing 2 of 2 here]
  scaled lipid accumulation score: 0.873 (active)

## O=C1NC(=O)/C(=C/c2ccc3nccnc3c2)S1
[3]
  scaled lipid accumulation score: ≤ -0.016
[4]
  scaled lipid accumulation score: ≤ -0.016
[5]
  scaled lipid accumulation score: ≤ -0.016
[2]
  scaled lipid accumulation score: ≤ -0.016

## COc1cc(CNC(=O)CCCC/C=C/C(C)C)ccc1O [E-capsaicin]
[2]
  scaled lipid accumulation score: ≤ 0

## COc1cc(CNC(=O)CCCC/C=C/C(C)C)ccc1O [Capsaicin]
  scaled lipid accumulation score: ≤ 0
[1]
  scaled lipid accumulation score: ≤ 0
[2]
  scaled lipid accumulation score: ≤ 0

## COc1cc(CNC(=O)CCCC/C=C/C(C)C)ccc1O [(E)-Capsaicin]
[2]
  scaled lipid accumulation score: ≤ 0

## COc1cc(CNC(=O)CCCC/C=C/C(C)C)ccc1O [E-Capsaicin]
Library stock concentration: 16.4 mM
  scaled lipid accumulation score: 0.112

## COc1c(C)c2c(c(O)c1C/C=C(\C)CCC(=O)OCCN1CCOCC1)C(=O)OC2 [Mycophenolate Mofetil]
[6]
  scaled lipid accumulation score: ≤ 0
[2]
  scaled lipid accumulation score: ≤ 0

## CC(C)c1cccc(C(C)C)c1N1C(=O)c2ccc(O)cc2C1=O
[2]
  scaled lipid accumulation score: 0.259

## CN(C)CC(C)(C)CNc1nn2c(-c3ccccc3)nnc2cc1C1CCC1
[4]
  scaled lipid accumulation score: ≤ -0.005
[5]
  scaled lipid accumulation score: ≤ -0.005
[2]
  scaled lipid accumulation score: 0.159

## Cn1ccc2cc3c(cc21)CCN3C(=O)Nc1cccnc1
[2]
  scaled lipid accumulation score: ≤ 0 and ≤ -0.006

## Cc1cc2c(cc1Cl)N(C(=O)Nc1ccnc3ccccc13)CC2
[2]
  scaled lipid accumulation score: 1.08 (active)

## Cc1cc2c(cc1Cl)N(C(=O)Nc1ccc(Oc3cccnc3C)nc1)CC2
[2]
  scaled lipid accumulation score: 0.832

## CC(=Nc1ccccc1N)c1c(C)cc(=O)n(O)c1O
[2]
  scaled lipid accumulation score: ≤ 0

## CCCCCCCCCCCCCCCCOC[C@H](COP(=O)([O-])OCC[N+](C)(C)C)OC(=O)CCC [Butanoyl PAF]
[1]
  scaled lipid accumulation score: ≤ 0

## CO[C@H]1C[C@@H]2CC[C@@H](C)[C@@](O)(O2)C(=O)C(=O)N2CCCC[C@H]2C(=O)O[C@H]([C@H](C)C[C@@H]2CC[C@H](n3cnnn3)[C@H](OC)C2)CC(=O)[C@H](C)/C=C(\C)[C@@H](O)[C@@H](OC)C(=O)[C@H](C)C[C@H](C)/C=C/C=C/C=C/1C [Zotarolimus(ABT-578)]
[6]
  scaled lipid accumulation score: 0.109
[2]
  scaled lipid accumulation score: ≤ 0

## OC[C@H]1NC[C@@H](O)[C@@H](O)[C@@H]1O [1-Deoxymannojirimycin hydrochloride]
[2]
  scaled lipid accumulation score: ≤ -0.006
Library stock concentration: 25.1 mM
  scaled lipid accumulation score: ≤ -0.012

## CCCCC(C)(C)[C@H](O)/C=C/[C@H]1C=CC(=O)[C@@H]1C/C=C\CCCC(=O)O [16,16-dimethyl Prostaglandin A2]
[1]
  scaled lipid accumulation score: ≤ 0

## C#CC1(O)CC[C@H]2[C@@H]3CCC4=CC(=O)CC[C@@H]4[C@H]3CC[C@@]21CC (some centres not stated) [Norgestrel]
[1]
  scaled lipid accumulation score: 0.037
[2]
  scaled lipid accumulation score: 0.03

## C#C[C@]1(O)CCC2C3CCC4=CC(=O)CC[C@@H]4C3CC[C@@]21CC (some centres not stated) [Norgestrel]
[7]
  scaled lipid accumulation score: 1.05 (active)

## C#C[C@]1(O)CC[C@H]2[C@@H]3CCC4=CC(=O)CC[C@@H]4[C@H]3CC[C@@]21CC [Levonorgestrel]
[1]
  scaled lipid accumulation score: ≤ 0
[6]
  scaled lipid accumulation score: ≤ 0
[7]
  scaled lipid accumulation score: 0.107
[2]
  scaled lipid accumulation score: 0.727

## C#C[C@]1(O)CC[C@H]2[C@@H]3CCC4=CC(=O)CC[C@@H]4[C@H]3CC[C@@]21CC [Norgestrel-(-)-D]
  scaled lipid accumulation score: ≤ 0

## C#C[C@]1(O)CC[C@H]2[C@@H]3CCC4=CC(=O)CC[C@@H]4[C@H]3CC[C@@]21CC
[2]
  scaled lipid accumulation score: 0.195

## Nc1nc2c(nc(O)n2[C@@H]2O[C@H](CO)[C@@H](O)[C@H]2O)c(=O)[nH]1 [8-hydroxy Guanosine]
[1]
  scaled lipid accumulation score: ≤ 0

## CCCCC[C@H](O)/C=C/[C@@H]1[C@H]2C/C(=C\CCCC(=O)O)C[C@H]2C[C@H]1O [5-cis Carbaprostacyclin]
[1]
  scaled lipid accumulation score: ≤ 0

## O=C1OC[C@H](Cc2cccc(O)c2)[C@H]1Cc1cccc(O)c1
[1]
  scaled lipid accumulation score: ≤ 0

## O=C(Nc1cccc(Nc2nccc(Nc3cccc(C(F)(F)F)c3)n2)c1)C1CC1 [Aurora Kinase Inhibitor III]
[6]
  scaled lipid accumulation score: 0.0325

## CCN(CC)CCCCNc1ncc2cc(-c3cc(OC)cc(OC)c3)c(NC(=O)NC(C)(C)C)nc2n1 [listing 1 of 3 here]
[3]
  scaled lipid accumulation score: ≤ 0
[4]
  scaled lipid accumulation score: ≤ 0

## CCN(CC)CCCCNc1ncc2cc(-c3cc(OC)cc(OC)c3)c(NC(=O)NC(C)(C)C)nc2n1 [listing 2 of 3 here]
[6]
  scaled lipid accumulation score: 1.34 (active)
[2]
  scaled lipid accumulation score: 1.01 (active)

## CCN(CC)CCCCNc1ncc2cc(-c3cc(OC)cc(OC)c3)c(NC(=O)NC(C)(C)C)nc2n1 [listing 3 of 3 here]
[5]
  scaled lipid accumulation score: 1.12 (active)
[2]
  scaled lipid accumulation score: 1.22 (active)

## CCN(CC)CCCCNc1ncc2c(n1)N(C)C(=O)N(c1c(Cl)c(OC)cc(OC)c1Cl)C2
[3]
  scaled lipid accumulation score: ≤ -0.008
[4]
  scaled lipid accumulation score: ≤ -0.008
[5]
  scaled lipid accumulation score: ≤ -0.001
[2]
  scaled lipid accumulation score: 0.416

## CCN(CC)CCNC(=O)COc1ccc(OC)cc1 [Mefexamide]
Library stock concentration: 6.3 mM
  scaled lipid accumulation score: 0.018
[2]
  scaled lipid accumulation score: ≤ 0

## COc1cc(OC)cc(-c2cc3cnc(N)nc3nc2NC(=O)NC(C)(C)C)c1
[2]
  scaled lipid accumulation score: ≤ 0

## CCN(CC)CCNC(=O)COc1ccc(OC)cc1 [Mefexamide hydrochloride]
  scaled lipid accumulation score: ≤ 0

## CCCCCCCCCCCCCC=CC(O)C(CO)NC(=O)CCCCCCCCCCCCCCCCCCCCCCC (configuration not stated) [Lignoceric Ceramide]
[1]
  scaled lipid accumulation score: ≤ 0

## Nc1nc2ccc(Cl)cc2n2c(-c3ccccc3)nnc12
[2]
  scaled lipid accumulation score: 0.049

## CCCCC#Cc1nc(NC)c2ncn([C@@H]3O[C@H](CO)[C@@H](O)[C@H]3O)c2n1
[2]
  scaled lipid accumulation score: ≤ 0 and ≤ -0.006
